Assay results: PubChem BioAssay (EPA / NIEHS)
Results filed as inconclusive are left out. The source made the active and inactive calls. The calls were made as follows, unless noted: active = hit-call score of the fitted dose curve at least 0.9, where 1 is the maximum; inactive = score below 0.9.

Columns and labels:
[1] = target: Nuclear respiratory factor 1 (Homo sapiens) (UniProt Q16656); assay: ATG_NRF1_CIS: Attagene CIS-FACTORIAL HepG2 Assay for human Nuclear Respiratory Factor 1 (NRF1) Orphan Gene (AID 2282987); details: HepG2 NRF1 cis-element reporter, Attagene multiplex; actives raise or lower the signal
How it was run: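 Reporter mRNA induction or loss in HepG2 cells after 24 h dosing; cis-regulated reporter constructs report endogenous transcription-factor activity. Quantified by RT-PCR/capillary electrophoresis fluorescence, DMSO-referenced.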

[2] = ATG_NFI_CIS: Attagene CIS-FACTORIAL HepG2 Assay for human Nuclear Factor I (NFI) (AID 2282989); details: HepG2 cis-regulatory reporter, NFI response element transcription; actives raise or lower the signal
How it was run: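 Transfected HepG2 liver cells, exposed 24 h, supplied total RNA for oligo(dT) reverse transcription and reporter-specific PCR. Labelled, HpaI-cut fragments were sized by capillary electrophoresis; DMSO set the baseline for bidirectional fitting.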

[3] = target: Myc proto-oncogene protein (Homo sapiens) (UniProt P01106); assay: ATG_Myc_CIS: Attagene CIS-FACTORIAL HepG2 Assay for human Myelocytomatosis (Myc) Proto-Oncogene Transcription Factor (AID 2282990); details: HepG2, Attagene cis-reporter transcription factor activity; actives raise or lower the signal
How it was run: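 DMSO-normalised, bidirectionally fitted reporter mRNA signal. HepG2 cells transfected with cis reporter constructs, treated 24 h; transcripts detected by RT-PCR, 6-FAM primer extension and CE.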

[4] = ATG_NRF2_ARE_CIS: Attagene CIS-FACTORIAL HepG2 Assay for human Nuclear Factor Erythroid 2 Related Factor 2 (NFR2) response to Antioxidant Response Elements (ARE) (AID 2282992); details: HepG2 Attagene ARE/NRF2 reporter, transcription factor activity; actives raise or lower the signal
How it was run: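 Using transiently transfected HepG2 cells exposed for 24 h, reporter mRNA levels were determined by RT-PCR with fluorescent primer extension and capillary electrophoresis, analysed for gain or loss of signal against DMSO.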

[5] = ATG_Oct_MLP_CIS: Attagene CIS-FACTORIAL HepG2 Assay for human Octamer-Binding Transcription Factor (Oct) (AID 2282993); details: HepG2 Attagene cis-factorial Oct reporter, mRNA; actives raise or lower the signal
How it was run: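 Using HepG2 cells bearing transfected cis-reporter constructs, mRNA induction was read after 24 h by fluorescent RT-PCR and capillary electrophoresis, with DMSO defining baseline for gain- or loss-of-signal fits.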

[6] = target: Cellular tumor antigen p53 (Homo sapiens) (UniProt P04637); assay: ATG_p53_CIS: Attagene CIS-FACTORIAL HepG2 Assay for human p53 Transcription Factor (AID 2282994); details: HepG2 p53 cis-element reporter, Attagene mRNA; actives raise or lower the signal
How it was run: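 In HepG2 cells, reporter transcription units under cis-regulatory promoters were transiently introduced. Following 24 h treatment, RNA was processed to labelled, digested cDNA fragments read by capillary electrophoresis; fitting was bidirectional versus DMSO.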

[7] = target: Retinoic acid receptor alpha (Homo sapiens) (UniProt P10276); assay: ATG_RARa_TRANS: Attagene TRANS-FACTORIAL HepG2 Assay for human Retinoic Acid Receptor alpha (RARa) (AID 2283005; active = hit-call score of the fitted dose curve at least 0.9, where 1 is the maximum)
How it was run: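 HepG2 cells transiently transfected with multiple reporter units expressing chimeric RARα-GAL4 fusion, with GAL4-UAS-driven reporters. After 24 h compound exposure, reporter mRNA induction quantified by RT-PCR and capillary electrophoresis with fluorescent labeling; gain-of-signal fitted relative to DMSO control.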

[8] = target: Peroxisome proliferator-activated receptor gamma (Homo sapiens) (UniProt P37231); assay: ATG_PPARg_TRANS: Attagene TRANS-FACTORIAL HepG2 Assay for human Peroxisome Proliferator-activated Receptor-gamma (PPARg) (AID 2283007; active = hit-call score of the fitted dose curve at least 0.9, where 1 is the maximum)
How it was run: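 Chimeric NR-Gal4 transactivation is measured in transiently transfected HepG2 cells by reporter mRNA induction at 24 h. Detection uses RT-PCR with fluorescent labelling and capillary electrophoresis; DMSO defines baseline.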

[9] = target: Nuclear receptor subfamily 1 group I member 2 (Homo sapiens) (UniProt O75469); assay: ATG_PXR_TRANS: Attagene TRANS-FACTORIAL HepG2 Assay for human Pregnane X Receptor (PXR) (AID 2283008; active = hit-call score of the fitted dose curve at least 0.9, where 1 is the maximum)
How it was run: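 Multiplexed TRANS reporter panel in HepG2; this component tracks PXR-Gal4-driven reporter mRNA after 24 h dosing, measured by RT-PCR with capillary electrophoresis fluorescence, fitted against DMSO.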

[10] = target: human Retinoic Acid Receptor gamma (RARg), RARG (gene 5916) (UniProt P13631); assay: ATG_RARg_TRANS: Attagene TRANS-FACTORIAL HepG2 Assay for human Retinoic Acid Receptor gamma (RARg) (AID 2283009; active = hit-call score of the fitted dose curve at least 0.9, where 1 is the maximum)
How it was run: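 Gain-of-signal relative to DMSO is reported from fluorescent capillary electrophoresis of RT-PCR reporter products. These came from HepG2 cells expressing transfected RARg-GAL4 chimeras with UAS reporters, harvested 24 h after dosing.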

[11] = target: human RAR-related Orphan Receptor beta (RORb), RORB (gene 6096) (UniProt Q92753); assay: ATG_RORb_TRANS: Attagene TRANS-FACTORIAL HepG2 Assay for human RAR-related Orphan Receptor beta (RORb) (AID 2283010; active = hit-call score of the fitted dose curve at least 0.9, where 1 is the maximum)
How it was run: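 Multiplexed transcription-factor reporter assay: HepG2 cells transiently carrying NR-Gal4/GAL4-UAS constructs, 24 h treatment, mRNA quantified by RT-PCR plus capillary electrophoresis fluorescence; activity scored as induction over DMSO.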

[12] = target: human Peroxisome Proliferator-activated Receptor alpha (PPARa), PPARA (gene 5465) (UniProt Q07869); assay: ATG_PPARa_TRANS: Attagene TRANS-FACTORIAL HepG2 Assay for human Peroxisome Proliferator-activated Receptor alpha (PPARa) (AID 2283001; active = hit-call score of the fitted dose curve at least 0.9, where 1 is the maximum)
How it was run: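 Exposure: 24 h, transiently transfected HepG2 cells. Endpoint: GAL4-UAS reporter mRNA, RT-PCR with capillary electrophoresis fluorescence. Baseline: DMSO; increases fitted.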

[13] = target: human Peroxisome Proliferator-activated Receptor delta (PPARd), PPARD (gene 5467) (UniProt Q03181); assay: ATG_PPARd_TRANS: Attagene TRANS-FACTORIAL HepG2 Assay for human Peroxisome Proliferator-activated Receptor delta (PPARd) (AID 2283002; active = hit-call score of the fitted dose curve at least 0.9, where 1 is the maximum)
How it was run: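 Measured quantity: GAL4-UAS reporter transcript induction in HepG2 after 24 h chemical dosing, with NR-Gal4 chimeras supplied by transient transfection. Detection by RT-PCR and capillary electrophoresis; upward fit against DMSO.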

[14] = ATG_NF_kB_CIS: Attagene CIS-FACTORIAL HepG2 Assay for human Nuclear Factor Kappa B (NF-kB) (AID 2282991); details: HepG2 Attagene cis-factorial NF-kB reporter mRNA; actives raise or lower the signal
How it was run: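 DMSO served as negative control and baseline for bidirectional curve fitting. Transiently transfected HepG2 cells were dosed for 24 h, then reporter transcripts were measured by RT-PCR with capillary electrophoresis detection.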

[15] = BSK_3C_TissueFactor: BioMAP Diversity Plus: 3C Assay for Tissue Factor Biomarker Activity (AID 2282997); details: BioMAP 3C HUVEC, tissue factor biomarker readout; actives raise or lower the signal
How it was run: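 HUVEC, 3C system, 24 h post-dose; Tissue Factor by ELISA; bidirectional fit vs DMSO baseline.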

[16] = BSK_3C_uPAR: BioMAP Diversity Plus: 3C Assay for Urokinase-type plasminogen activator receptor (uPAR) Biomarker Activity (AID 2282998); details: BioMAP 3C HUVEC, uPAR biomarker ELISA; actives raise or lower the signal
How it was run: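 In this endothelial cell-based assay, human umbilical vein primary cells were treated with chemicals and harvested at 24 h. uPAR was quantified using ELISA, with gains or losses fitted relative to DMSO controls.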

[17] = BSK_4H_Eotaxin3: BioMAP Diversity Plus: 4H Assay for Eotaxin 3 Biomarker Activity (AID 2283000); details: primary human endothelial cells (HUVEC); actives raise or lower the signal
How it was run: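 Readout is Eotaxin-3 (CCL26) level by ELISA in primary human umbilical vein endothelial cells harvested 24 h after chemical exposure; activity fitted in both directions against DMSO control.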

[18] = read-out: Intercellular Adhesion Molecule 1 (ICAM1), ICAM1 (gene 3383); assay: BSK_3C_ICAM1: BioMAP Diversity Plus: 3C Assay for Intercellular Adhesion Molecule 1 (ICAM1) Biomarker Activity (AID 2283003); details: primary human endothelial cells (HUVEC); actives raise or lower the signal
How it was run: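 Using DMSO as baseline, bidirectional curve fitting was applied to ICAM-1 ELISA signals from HUVEC in the 3C system, measured 24 h after compound addition.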

[19] = BSK_3C_Proliferation: Cell Proliferation Assessment in the BioMAP Diversity Plus: 3C Assay (AID 2283006); details: primary human endothelial cells (HUVEC);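 as to AC50: potency may reflect either rise or fall in cell number versus DMSO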
How it was run: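 Measured here: sulforhodamine B (0.1%) staining of TCA-fixed sub-confluent umbilical vein endothelial cultures 48 h post-dosing, absorbance 560 nm. DMSO served as negative control and baseline; both signal gain and loss were modelled.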

[20] = BSK_3C_VCAM1: BioMAP Diversity Plus: 3C Assay for Vascular cell adhesion molecule 1 (VCAM1) Biomarker Activity (AID 2282999); details: BioMAP 3C HUVEC, VCAM1 ELISA, cytokine-stimulated; actives raise or lower the signal
How it was run: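 Vascular primary endothelium (human umbilical vein) was exposed to chemicals and assayed 24 h later. VCAM-1 levels came from ELISA, with DMSO serving as baseline for bidirectional fitting.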

Measured: AC50

human RAR-related Orphan Receptor beta (RORb), RORB (gene 6096), sequence (Q92753 whole entry, looked up, the tested form may be a part): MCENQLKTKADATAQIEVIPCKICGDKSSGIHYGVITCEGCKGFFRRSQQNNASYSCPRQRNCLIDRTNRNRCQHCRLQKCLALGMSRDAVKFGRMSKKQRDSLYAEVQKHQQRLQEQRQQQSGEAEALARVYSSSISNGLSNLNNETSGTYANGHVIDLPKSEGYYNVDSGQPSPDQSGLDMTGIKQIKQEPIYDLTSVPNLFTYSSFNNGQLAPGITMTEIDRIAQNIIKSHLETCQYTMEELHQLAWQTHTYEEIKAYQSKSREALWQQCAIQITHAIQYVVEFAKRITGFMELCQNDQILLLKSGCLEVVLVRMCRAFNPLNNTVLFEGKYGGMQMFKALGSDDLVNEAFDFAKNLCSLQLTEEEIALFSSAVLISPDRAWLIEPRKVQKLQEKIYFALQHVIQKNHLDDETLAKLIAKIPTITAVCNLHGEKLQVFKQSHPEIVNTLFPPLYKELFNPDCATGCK
Peroxisome proliferator-activated receptor gamma (Homo sapiens), sequence (P37231 whole entry, looked up, the tested form may be a part): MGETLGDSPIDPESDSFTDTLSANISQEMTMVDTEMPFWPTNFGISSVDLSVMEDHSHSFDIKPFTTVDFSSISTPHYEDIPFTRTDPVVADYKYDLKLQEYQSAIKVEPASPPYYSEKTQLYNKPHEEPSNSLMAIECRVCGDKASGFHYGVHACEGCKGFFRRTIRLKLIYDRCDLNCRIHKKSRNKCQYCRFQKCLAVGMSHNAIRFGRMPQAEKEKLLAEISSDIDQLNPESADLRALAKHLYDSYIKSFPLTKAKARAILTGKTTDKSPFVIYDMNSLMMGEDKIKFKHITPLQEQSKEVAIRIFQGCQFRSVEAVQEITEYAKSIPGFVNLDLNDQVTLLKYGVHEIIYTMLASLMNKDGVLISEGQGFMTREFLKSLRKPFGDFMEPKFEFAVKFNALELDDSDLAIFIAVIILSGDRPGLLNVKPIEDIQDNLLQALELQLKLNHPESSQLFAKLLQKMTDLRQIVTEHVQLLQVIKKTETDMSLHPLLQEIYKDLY
Cellular tumor antigen p53 (Homo sapiens), sequence (P04637 whole entry, looked up, the tested form may be a part): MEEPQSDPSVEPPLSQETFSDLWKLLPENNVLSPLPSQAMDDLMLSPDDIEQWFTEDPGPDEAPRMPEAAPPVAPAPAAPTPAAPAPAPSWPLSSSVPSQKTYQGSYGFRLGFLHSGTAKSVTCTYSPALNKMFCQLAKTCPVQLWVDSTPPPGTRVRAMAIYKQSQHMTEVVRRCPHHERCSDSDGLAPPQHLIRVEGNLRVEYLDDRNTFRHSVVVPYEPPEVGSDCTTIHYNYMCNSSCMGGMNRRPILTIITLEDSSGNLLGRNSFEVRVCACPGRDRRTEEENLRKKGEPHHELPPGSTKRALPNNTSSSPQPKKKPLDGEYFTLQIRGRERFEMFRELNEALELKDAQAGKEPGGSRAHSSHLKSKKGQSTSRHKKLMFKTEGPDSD
Nuclear receptor subfamily 1 group I member 2 (Homo sapiens), sequence (O75469 whole entry, looked up, the tested form may be a part): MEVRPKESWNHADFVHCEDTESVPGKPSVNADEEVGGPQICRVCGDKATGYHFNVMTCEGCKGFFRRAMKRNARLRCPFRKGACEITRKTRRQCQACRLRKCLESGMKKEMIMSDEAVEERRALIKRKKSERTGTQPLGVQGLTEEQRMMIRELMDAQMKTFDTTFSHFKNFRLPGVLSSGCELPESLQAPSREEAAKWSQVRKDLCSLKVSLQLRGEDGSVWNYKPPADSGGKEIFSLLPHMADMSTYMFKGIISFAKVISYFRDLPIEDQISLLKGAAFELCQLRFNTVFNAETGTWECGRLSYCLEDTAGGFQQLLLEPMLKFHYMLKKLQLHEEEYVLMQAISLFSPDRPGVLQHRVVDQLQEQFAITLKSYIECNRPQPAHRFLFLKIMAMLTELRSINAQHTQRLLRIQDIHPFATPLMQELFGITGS
human Peroxisome Proliferator-activated Receptor alpha (PPARa), PPARA (gene 5465), sequence (Q07869 whole entry, looked up, the tested form may be a part): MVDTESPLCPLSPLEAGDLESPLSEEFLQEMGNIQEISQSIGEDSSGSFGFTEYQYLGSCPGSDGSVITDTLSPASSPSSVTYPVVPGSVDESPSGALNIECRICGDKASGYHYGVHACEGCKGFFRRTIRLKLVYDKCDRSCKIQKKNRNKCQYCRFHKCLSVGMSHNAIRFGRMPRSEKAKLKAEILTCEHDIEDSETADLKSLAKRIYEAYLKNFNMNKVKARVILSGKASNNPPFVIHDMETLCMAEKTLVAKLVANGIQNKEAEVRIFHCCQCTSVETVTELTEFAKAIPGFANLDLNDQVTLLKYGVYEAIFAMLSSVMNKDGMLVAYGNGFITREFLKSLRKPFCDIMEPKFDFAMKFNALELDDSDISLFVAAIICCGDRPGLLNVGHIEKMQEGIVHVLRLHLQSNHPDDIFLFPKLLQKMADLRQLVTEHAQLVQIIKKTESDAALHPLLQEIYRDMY
Myc proto-oncogene protein (Homo sapiens), sequence (P01106 whole entry, looked up): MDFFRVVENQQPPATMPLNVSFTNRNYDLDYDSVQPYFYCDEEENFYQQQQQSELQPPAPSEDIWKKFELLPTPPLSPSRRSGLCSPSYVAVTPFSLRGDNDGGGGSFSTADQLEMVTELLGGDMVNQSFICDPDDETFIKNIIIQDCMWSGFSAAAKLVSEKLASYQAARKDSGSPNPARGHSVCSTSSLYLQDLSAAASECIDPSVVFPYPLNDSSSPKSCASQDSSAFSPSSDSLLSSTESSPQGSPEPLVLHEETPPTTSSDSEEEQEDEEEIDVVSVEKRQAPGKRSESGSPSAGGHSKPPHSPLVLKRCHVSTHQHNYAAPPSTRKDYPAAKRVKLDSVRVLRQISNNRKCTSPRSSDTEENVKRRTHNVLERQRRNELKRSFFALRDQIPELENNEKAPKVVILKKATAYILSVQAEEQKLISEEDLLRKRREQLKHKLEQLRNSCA
Nuclear respiratory factor 1 (Homo sapiens), sequence (Q16656 whole entry, looked up): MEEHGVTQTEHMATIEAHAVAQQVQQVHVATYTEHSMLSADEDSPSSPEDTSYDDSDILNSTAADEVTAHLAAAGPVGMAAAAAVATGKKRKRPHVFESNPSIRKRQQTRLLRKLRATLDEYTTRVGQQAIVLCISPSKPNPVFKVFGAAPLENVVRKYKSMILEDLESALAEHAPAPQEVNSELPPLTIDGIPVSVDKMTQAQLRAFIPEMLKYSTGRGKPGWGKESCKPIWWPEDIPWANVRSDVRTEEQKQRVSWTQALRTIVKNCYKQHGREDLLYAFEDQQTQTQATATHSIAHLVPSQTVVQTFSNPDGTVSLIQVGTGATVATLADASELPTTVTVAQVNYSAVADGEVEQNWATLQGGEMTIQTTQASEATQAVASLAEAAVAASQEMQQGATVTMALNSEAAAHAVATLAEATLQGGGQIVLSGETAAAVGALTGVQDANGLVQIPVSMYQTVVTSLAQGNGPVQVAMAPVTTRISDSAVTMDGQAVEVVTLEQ
human Peroxisome Proliferator-activated Receptor delta (PPARd), PPARD (gene 5467), sequence (Q03181 whole entry, looked up, the tested form may be a part): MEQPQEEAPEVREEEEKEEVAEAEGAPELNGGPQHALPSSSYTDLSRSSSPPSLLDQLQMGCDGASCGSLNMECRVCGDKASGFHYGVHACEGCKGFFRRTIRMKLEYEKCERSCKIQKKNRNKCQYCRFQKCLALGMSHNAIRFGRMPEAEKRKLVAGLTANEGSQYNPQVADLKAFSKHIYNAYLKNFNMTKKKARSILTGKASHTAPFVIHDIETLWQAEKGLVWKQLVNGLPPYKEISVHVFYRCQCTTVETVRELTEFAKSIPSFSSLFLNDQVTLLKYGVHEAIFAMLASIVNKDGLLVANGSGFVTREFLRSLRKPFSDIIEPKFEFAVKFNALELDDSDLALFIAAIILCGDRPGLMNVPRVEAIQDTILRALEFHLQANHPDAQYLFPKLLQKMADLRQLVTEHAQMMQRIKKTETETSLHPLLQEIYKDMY
human Retinoic Acid Receptor gamma (RARg), RARG (gene 5916), sequence (P13631 whole entry, looked up, the tested form may be a part): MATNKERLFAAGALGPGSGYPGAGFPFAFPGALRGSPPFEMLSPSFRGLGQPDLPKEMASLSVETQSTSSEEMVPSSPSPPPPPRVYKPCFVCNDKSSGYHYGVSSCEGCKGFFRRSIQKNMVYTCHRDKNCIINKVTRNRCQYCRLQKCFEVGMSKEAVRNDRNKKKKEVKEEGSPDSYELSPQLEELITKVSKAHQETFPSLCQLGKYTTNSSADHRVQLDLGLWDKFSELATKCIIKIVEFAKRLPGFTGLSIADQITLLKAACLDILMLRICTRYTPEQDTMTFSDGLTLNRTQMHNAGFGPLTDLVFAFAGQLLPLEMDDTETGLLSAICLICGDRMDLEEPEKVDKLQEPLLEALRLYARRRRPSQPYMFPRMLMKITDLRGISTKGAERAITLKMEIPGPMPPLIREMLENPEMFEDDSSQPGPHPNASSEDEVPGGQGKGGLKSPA
Retinoic acid receptor alpha (Homo sapiens), sequence (P10276 whole entry, looked up, the tested form may be a part): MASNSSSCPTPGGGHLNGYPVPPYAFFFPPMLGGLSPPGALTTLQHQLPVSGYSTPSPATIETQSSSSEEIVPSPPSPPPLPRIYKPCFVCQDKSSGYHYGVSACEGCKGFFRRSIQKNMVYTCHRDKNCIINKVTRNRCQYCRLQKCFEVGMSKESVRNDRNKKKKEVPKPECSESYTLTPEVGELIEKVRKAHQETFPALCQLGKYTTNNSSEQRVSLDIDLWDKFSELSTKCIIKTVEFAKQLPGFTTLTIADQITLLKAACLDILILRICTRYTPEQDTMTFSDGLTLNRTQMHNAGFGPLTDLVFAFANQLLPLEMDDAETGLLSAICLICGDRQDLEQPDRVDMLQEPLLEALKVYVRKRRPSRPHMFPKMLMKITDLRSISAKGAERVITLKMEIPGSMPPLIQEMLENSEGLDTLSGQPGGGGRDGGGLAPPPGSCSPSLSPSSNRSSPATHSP

Nc1cc([N+](=O)[O-])ccc1C(=O)O
active: [4] 51.8 µM
inactive: [1] | [2] | [3] | [5] | [6] | [7] | [8] | [9] | [10] | [11]

CCOCC(C)O (centres undefined)
inactive: [1] | [2] | [3] | [4] | [5] | [12] | [13] | [11]

CCCCCCOc1ccc(O)cc1
active: [4] 18.7 µM | [5] 33.4 µM | [8] 27.6 µM | [9] 15 µM
inactive: [1] | [2] | [14] | [6] | [12] | [13] | [10]

C=CC(=O)OCC(CO)(COC(=O)C=C)COC(=O)C=C
active: [15] 0.137 µM | [16] 0.443 µM | [17] 0.41 µM | [18] 0.574 µM | [19] 0.131 µM
inactive: [1] | [2] | [3] | [4] | [12] | [13] | [8]

CCCOC(=O)CC
inactive: [1] | [2] | [3] | [12] | [8] | [11]

COc1ccccc1NC(=O)CC(C)=O
active: [9] 37 µM
not listed: [2] | [4] | [7] | [10]
inactive: all other assays above
